One assay concerns the target FAM178A. The assay can be described thus: pooled miR-30 sensor sort-seq; sequence = guide strand. Particulars: shRNA.
In the case of TTTAGTTCTCGTTCTCTGCAGT, the sensor-assay potency score (higher = more potent) is -0.0234.
The sequence TAAGAAGCTAGTGACAACTGGA returned a sensor-assay potency score (higher = more potent) of 0.82.
Sequence TTTCTTTAGAAATTCCTTGTGC had a sensor-assay potency score (higher = more potent) of 0.466.
With TAGTTTTGTCTCCTTCTCCTTT, the sensor-assay potency score (higher = more potent) is -0.485.
The same measure, in the same setting: as for TGAATGAATAGTGACTTCCTTC, the figure is -0.297; as for TATTGAAAAACACAGCTGCTAC, -0.444.
Still for that read-out and setting: as for TATGTCTTCTTGTAGTTGCTTC, the figure is 0.216; as for TTTTTCTTGAGAGATGTCCATT, -1.17; as for TTTAATTGCAGACTTTTCCTGA, 0.605.
In turn, TATACCATGATCTTCATGGTGC had a sensor-assay potency score (higher = more potent) of 0.577.

A further assay has as its target FAM181A. Described as above. Particulars: shRNA.
TTGATGTCGCTGGACGCCAGGT gave a sensor-assay potency score (higher = more potent) of -1.09.
On to ATCTTCACATCACTGTCGGATG, for which the sensor-assay potency score (higher = more potent) was -1.37.
TTTTCTTACCCTCATAGGGAGG showed a sensor-assay potency score (higher = more potent) of -1.8.
Same read-out and setting: with TTGCGATGGTCCACGGAGCGGC the figure was -0.977; with TAGCAAGACATTCCTCCCTGTA, -0.518; with TTTTCAGGTAGGGCTCAGCAGC, -1.38.
AAATCCAGGAGCAGCCTCCTGG returned a sensor-assay potency score (higher = more potent) of -1.06.
Sequence TTAGCAAGACATTCCTCCCTGT returned a sensor-assay potency score (higher = more potent) of 0.483.
On to TACTTCTGGGAGAAGCGCTTGA, for which the sensor-assay potency score (higher = more potent) is -0.152.
With TCGGATGCCATCACCAGGGGGC, the sensor-assay potency score (higher = more potent) is -0.489.
Take AACAAGAACAACAACTGAGATT: the sensor-assay potency score (higher = more potent) was -1.01.
On the same count and under the same terms, as for AAGAACAAGAACAACAACTGAG, the figure is 0.506.

A further assay addresses FAM181B. The description is as above. To be noted: shRNA.
In the case of TTGGTTTCTTGACTCCTCTGGT, the sensor-assay potency score (higher = more potent) turned out to be 0.637.
As for TACACTAAATACACTGACCTTC, the sensor-assay potency score (higher = more potent) is -0.096.
On the same count and under the same terms, as for TGAAGCTGAGTAGATCGCGGGT, the figure is -0.406.
The sequence TTGTGATTAAACAATCCCCAAC gave a sensor-assay potency score (higher = more potent) of -1.56.
The same measure, in the same setting: as for TAAATACACTGACCTTCGCTGA, the figure is -0.839; as for TTCACCTTCCGCTTCGACTTGC, 0.326.
TTTGTTTTAACACTTGAGGTTG registered a sensor-assay potency score (higher = more potent) of -0.289.
As to TCATCGTCCTCGAAACAGCAGC, the sensor-assay potency score (higher = more potent) is -1.07.
As for TTGTTTTAACACTTGAGGTTGT, the sensor-assay potency score (higher = more potent) is 0.449.
In turn, TTGATGTTGCTGGACGCCGAGT displayed a sensor-assay potency score (higher = more potent) of -1.34.
Consider TTTTGTTTTAACACTTGAGGTT, for which the sensor-assay potency score (higher = more potent) was determined as 0.0361.
With TTCTTGACTCCTCTGGTCCAGT, the sensor-assay potency score (higher = more potent) was -0.871.

A further assay addresses FAM194A. The description is as above. Particulars: shRNA.
TTTATCAGACAAATCTTGGAGC showed a sensor-assay potency score (higher = more potent) of -0.442.
In turn, TTTAGTTTCGACTCTTCTGGAT yielded a sensor-assay potency score (higher = more potent) of 0.0335.
Consider TTAGTTTCGACTCTTCTGGATT, for which the sensor-assay potency score (higher = more potent) is -1.18.
The sequence TTGTCTTGTTCTAAGATGCGGA had a sensor-assay potency score (higher = more potent) of -0.227.
On the same count and under the same terms, with TTCTCTAAGAGCTCATTCCTGA the figure was -0.231.
The sequence TTTTCTTTTGCCTTGAGTCTGT had a sensor-assay potency score (higher = more potent) of 0.354.

Source of the values: the OligoGym collection.
Further: reference of the scale not given here.
